Laboratory results reported in PubChem BioAssay.
The source made the active and inactive calls. Unless noted, the rule behind the calls is not given here.

Experiments:
[1] = A549 cell viability effects, profiling panel, calcein-AM fluorescence, 48 h, basal (AID 1162); details: higher = more signal; note: test concentration not given here
[2] = adipocyte viability effects, profiling panel, cell-based, 3T3-L1 adipocytes, calcein-AM fluorescence, 48 h, basal (AID 1163); details: 3T3-L1 adipocytes viability, higher = more signal; note: test concentration not given here
[3] = HepG2 cell viability effects, profiling panel, calcein-AM fluorescence, 48 h, basal (AID 1164); details: higher = more signal; note: test concentration not given here
[4] = MM1S cell viability effects, profiling panel, calcein-AM fluorescence, 48 h, basal (AID 1165); details: higher = more signal;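 note: viability of MM1S multiple myeloma cells under basal unstimulated conditions; test concentration not given here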
[5] = basal RPMI8226 viability, no added stimulus, profiling panel, cell-based, calcein-AM fluorescence, 48 h, PK04 Diversity Set (AID 1166); details: RPMI8226 myeloma viability, higher = more signal;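 note: cells grown under basal conditions without added stimulus; test concentration not given here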
[6] = basal HepG2 mitochondrial membrane potential changes, profiling panel, cell-based, JC-1 fluorescence, 24 h, 100 nL compound (AID 1167); details: higher = more signal; note: test concentration not given here
[7] = basal 3T3-L1 adipocyte mitochondrial potential changes, profiling panel, cell-based, JC-1 fluorescence, 3T3-L1 adipocytes, 24 h, 100 nL compound (AID 1168); details: JC-1 mitochondrial fluorescence, higher = more signal, called active from +8 up or from −8 down; note: test concentration not given here
[8] = basal RPMI8226 mitochondrial membrane potential changes, profiling panel, cell-based, JC-1 fluorescence, 24 h, 100 nL compound (AID 1169); details: RPMI8226 myeloma, JC-1 mitochondrial potential fluorescence, higher = more signal; note: test concentration not given here
[9] = basal MM1S mitochondrial membrane potential changes, profiling panel, cell-based, JC-1 fluorescence, 24 h, 100 nL compound (AID 1170); details: higher = more signal; note: test concentration not given here
[10] = A549 lung cancer cell viability effects, profiling panel, resazurin fluorescence, 24 h, PK04 Diversity Set (AID 1171); details: higher = more signal, called active from +8 up or from −8 down; note: test concentration not given here
[11] = HepG2 liver cancer cell viability effects, profiling panel, resazurin fluorescence, 24 h, PK04 Diversity Set (AID 1172); details: higher = more signal; note: test concentration not given here
[12] = basal S. cerevisiae growth modulation, no modifier, primary screen, OD600, strain BY4716, 24 h, basal condition (AID 1173); details: OD600, 24 h, higher = more signal, called active from +8 up or from −8 down
[13] = MM1S myeloma cell viability, profiling panel, resazurin fluorescence, basal, 24 h, PK04 Diversity Set (AID 1174); details: higher = more signal, called active from +8 up or from −8 down;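 note: MM1S multiple myeloma cell line; test concentration not given here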
[14] = molecular target: Dihydroorotate dehydrogenase (quinone), mitochondrial (Plasmodium falciparum (isolate 3D7)) (UniProt Q08210); test: PfDHODH enzyme inhibitors, primary screen, biochemical, C-terminal His tag, absorbance 600 nm (AID 1175); details: DCIP absorbance 600 nm, higher = more signal, called active from +8 up or from −8 down;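 note: recombinant parasite enzyme with a five histidine tag at its C terminus; test concentration not given here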
[15] = P. aeruginosa biofilm formation inhibitors, primary screen, strain PAO1, LB-PBS medium, absorbance 600 nm (AID 1176); note: test concentration not given here; details: P. aeruginosa PAO1 growth/biofilm, A600, 12 h; higher = more signal
[16] = S. cerevisiae RM11-1a growth modifiers, primary screen, strain RM11-1a, OD600, basal, 24 h (AID 1177); details: OD600, 24 h, higher = more signal, called active from +8 up or from −8 down;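 note: cultures grown under basal conditions with no added stressor; test concentration not given here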
[17] = E. coli acrAB mutant growth effects, primary screen, E. coli filamentation inducers, strain DRC39, OD650, 24 h (AID 1178); details: higher = more signal, called active from +8 up or from −8 down;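 note: growth measured as culture turbidity by optical density at 650 nm; test concentration not given here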
[18] = E. coli acrAB mutant growth effects, primary screen, E. coli filamentation inducers, strain DRC39, OD650, 48 h (AID 1179);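 note: screen aims at cell division blockers that make cells filament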; details: E. coli DRC39 delta-acrAB growth, higher = more signal, called active from +8 up or from −8 down
[19] = RPMI8226 myeloma cell viability, profiling panel, resazurin fluorescence, basal, 24 h, PK04 Diversity Set (AID 1180); details: higher = more signal;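 note: RPMI8826 multiple myeloma cell line at 5000 cells per well; test concentration not given here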
[20] = molecular target: E3 ubiquitin-protein ligase XIAP (Homo sapiens) (UniProt P98170); test: XIAP binders, primary screen, biophysical, small-molecule microarray, fluorescence 635 nm (AID 1181); details: small-molecule microarray binding, higher = more signal;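 note: score merges 667 nm emission and signal to noise over triplicate slides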
Sequence of E3 ubiquitin-protein ligase XIAP (Homo sapiens) (P98170 whole entry, looked up): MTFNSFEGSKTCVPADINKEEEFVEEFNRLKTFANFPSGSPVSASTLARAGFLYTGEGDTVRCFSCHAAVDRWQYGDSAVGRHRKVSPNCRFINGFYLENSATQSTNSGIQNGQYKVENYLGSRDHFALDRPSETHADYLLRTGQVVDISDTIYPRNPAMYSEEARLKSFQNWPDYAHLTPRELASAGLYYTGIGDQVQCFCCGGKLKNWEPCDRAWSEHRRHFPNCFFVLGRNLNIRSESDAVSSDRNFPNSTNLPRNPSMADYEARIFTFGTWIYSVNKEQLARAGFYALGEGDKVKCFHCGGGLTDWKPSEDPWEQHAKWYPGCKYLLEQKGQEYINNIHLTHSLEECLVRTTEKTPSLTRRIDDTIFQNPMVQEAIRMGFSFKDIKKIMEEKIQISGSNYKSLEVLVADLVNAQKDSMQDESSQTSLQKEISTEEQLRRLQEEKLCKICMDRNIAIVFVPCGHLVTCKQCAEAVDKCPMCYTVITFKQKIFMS

Sequence of Dihydroorotate dehydrogenase (quinone), mitochondrial (Plasmodium falciparum (isolate 3D7)) (Q08210 whole entry, looked up): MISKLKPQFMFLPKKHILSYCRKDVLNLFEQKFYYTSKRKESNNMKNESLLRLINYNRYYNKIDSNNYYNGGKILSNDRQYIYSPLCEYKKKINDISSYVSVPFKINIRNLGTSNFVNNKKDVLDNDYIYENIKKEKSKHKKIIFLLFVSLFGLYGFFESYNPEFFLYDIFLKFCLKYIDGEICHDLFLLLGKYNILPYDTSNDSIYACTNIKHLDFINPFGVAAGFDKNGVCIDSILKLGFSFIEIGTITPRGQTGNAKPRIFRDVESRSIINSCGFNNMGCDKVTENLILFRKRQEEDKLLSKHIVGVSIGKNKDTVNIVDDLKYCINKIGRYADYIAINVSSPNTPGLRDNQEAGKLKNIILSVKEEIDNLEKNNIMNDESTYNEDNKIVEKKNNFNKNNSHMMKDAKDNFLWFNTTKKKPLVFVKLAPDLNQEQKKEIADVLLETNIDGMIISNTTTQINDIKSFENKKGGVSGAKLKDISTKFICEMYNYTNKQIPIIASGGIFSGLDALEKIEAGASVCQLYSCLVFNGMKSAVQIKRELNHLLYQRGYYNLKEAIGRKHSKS

Compound | z-score [1] | z-score [2] | z-score [3] | z-score [4] | z-score [5] | z-score [6] | z-score [7] | z-score [8] | z-score [9] | z-score [10] | z-score [11] | z-score [12] | z-score [13] | composite z-score [14] | z-score [15] | z-score [16] | z-score [17] | z-score [18] | z-score [19] | composite z-score [20]
COc1ccc(C(=O)Nc2cccc(CN3C(=O)[C@@]4(O[C@@H](CCn5cc([C@H](O)c6ccccc6)nn5)[C@H]([Si](C)(C)c5ccc(OC)cc5)[C@H]4C)c4ccccc43)c2)cc1 | -0.311 | 0.0953 | -3.44 | -2.63 | -3.6 | -2.16 | -0.694 (inactive) | -1.03 | -2.24 | -1.88 (inactive) | -2.55 | -1.74 (inactive) | -6.53 (inactive) | -0.0516 (inactive) | 1.38 (inactive) | 0.588 (inactive) | 0.259 (inactive) | -0.237 (inactive) | -6.13 | -0.0228
Cc1ccc(S[C@]2(C(=O)NCCN3CCOCC3)CC(=O)N(C3CCCCC3)[C@@H]2c2ccc(CO)cc2)cc1 | 2.25 | 0.486 | 0.555 | 0.309 | -0.65 | -0.0786 | -0.281 (inactive) | 0.698 | 0.485 | 1.51 (inactive) | 0.375 | 0.436 (inactive) | 0.511 (inactive) | 0.113 (inactive) | 0.186 (inactive) | -0.463 (inactive) | 0.048 (inactive) | -0.483 (inactive) | 0.838 | 0.0024
Cc1cc(C)c(C(O)C2C=CC3C(=O)NC(=O)C3N2Nc2ccccn2)c(C)c1 (stereo not given) | -0.948 | -0.397 | 0.359 | 0.22 | 0.066 | -0.767 | -0.363 (inactive) | -0.188 | -0.0615 | -0.875 (inactive) | -1.25 | 0.705 (inactive) | -1.78 (inactive) | 1.41 (inactive) | 0.9 (inactive) | 0.276 (inactive) | -0.579 (inactive) | -0.342 (inactive) | -0.68 | 0.203
CC1CC/C=C\[C@H]2OC34C=CCN(CCN5CCOCC5)C(=O)[C@H]3N(CCCCCO)C(=O)[C@@H]4C2C(=O)O1 (stereo not given in full) | -0.365 | 0.374 | 0.68 | 1.09 | 0.0186 | -0.461 | -0.189 (inactive) | -0.0345 | -0.107 | -0.19 (inactive) | -0.693 | -0.501 (inactive) | 0.183 (inactive) | 1.07 (inactive) | -0.456 (inactive) | 0.0357 (inactive) | 0.408 (inactive) | 0.45 (inactive) | -0.977 | 0.33
COc1ccc(C#Cc2ccc3c(c2)[C@]2(C(=O)N3)[C@H](C(=O)N3CCc4cc(OC)c(OC)cc4C3)[C@H]3C(=O)O[C@H](c4ccccc4)[C@H](c4ccccc4)N3[C@@H]2c2ccc(OCCO)cc2)cc1 | 1.04 | 0.386 | 0.515 | -0.73 | 0.223 | -0.233 | 2.37 (inactive) | -0.513 | -1.5 | 0.185 (inactive) | 0.0594 | 2.37 (inactive) | -0.0819 (inactive) | -1.04 (inactive) | 1.66 (inactive) | 4.19 (inactive) | 0.452 (inactive) | 0.593 (inactive) | 1.5 | -0.209
C=CCC(OC(C)=O)[C@@H]1[C@@H](N(Cc2ccc(-c3cccc(C(F)(F)F)c3)o2)C(=O)Cc2ccc(OC)cc2)c2cc(OCCCO)ccc2N1C(=O)Cc1ccc(OC)cc1 (stereo not given in full) | 1.92 | 1.38 | 0.641 | 0.018 | -1.02 | 2.08 | -0.709 (inactive) | -0.804 | -0.757 | 0.139 (inactive) | -0.0596 | -1.2 (inactive) | 1.08 (inactive) | -1.49 (inactive) | 0.125 (inactive) | -1.08 (inactive) | 1.49 (inactive) | 0.814 (inactive) | 0.695 | -0.0879
O=C(NCC(O)CO)[C@@]1(Cc2ccccc2)COC(c2ccc(OCCCO)cc2)=N1 (stereo not given in full) | -0.0736 | -0.183 | -0.283 | -0.467 | -0.164 | -0.201 | -0.817 (inactive) | -0.805 | -0.89 | -0.0991 (inactive) | 0.55 | -0.339 (inactive) | -0.322 (inactive) | -0.815 (inactive) | 0.385 (inactive) | 0.0962 (inactive) | 0.187 (inactive) | 0.276 (inactive) | 0.0244 | -0.135
C=CCNC(=O)[C@H]1[C@@H]2C(=O)O[C@@H](c3ccccc3)[C@@H](c3ccccc3)N2[C@@H](c2ccc(OCCO)cc2)[C@]12C(=O)N(C(=O)OCCOC)c1ccc(C#CC3(O)CCCCCC3)cc12 | 1.13 | 1.61 | 0.388 | -0.963 | -2.4 | -0.898 | 1.71 (inactive) | -0.774 | -0.988 | 0.454 (inactive) | -0.162 | 1.33 (inactive) | -0.421 (inactive) | -1.08 (inactive) | 1.79 (inactive) | 2.43 (inactive) | -0.129 (inactive) | 1.16 (inactive) | 0.393 | -0.0999
C=C(COC)C(=O)CC[C@H](OC(=O)c1cccnc1)c1ccccc1OCCO | -0.414 | -0.751 | -1.24 | -3.3 | -3.76 | -0.952 | 0.0833 (inactive) | -0.706 | -2.25 | 0.138 (inactive) | -0.577 | -0.332 (inactive) | -3.06 (inactive) | -0.414 (inactive) | 1.45 (inactive) | -0.511 (inactive) | -0.438 (inactive) | -0.285 (inactive) | -2.92 | -0.0143
